Reference: the supplement of paper PMC12067093, “Discovery and optimisation of a covalent ligand for TRIM25 and its application to targeted protein ubiquitination” (Chemical Science, 2025)
About 21,000 targets were measured; listed, in parts, are those with the largest changes and a random draw of the rest.

Target: TMLHE_Q9NVH6_51_SLTCAWQQHEDHFELK (UniProt Q9NVH6)
Assay: probe-labelled cysteine peptide fold change vs DMSO (competition) (log2 fold change); higher = less target engagement (more negative = stronger competition)
Conditions: THP-1, incubation time: 4 h
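Note: competitive profiling in live THP-1 cells: cysteine peptides tagged with an iodoacetamide desthiobiotin (IA-DTB) probe, intensity after compound treatment relative to DMSO-treated cells.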

Sequence of UniProt Q9NVH6 (Q9NVH6 whole entry, looked up): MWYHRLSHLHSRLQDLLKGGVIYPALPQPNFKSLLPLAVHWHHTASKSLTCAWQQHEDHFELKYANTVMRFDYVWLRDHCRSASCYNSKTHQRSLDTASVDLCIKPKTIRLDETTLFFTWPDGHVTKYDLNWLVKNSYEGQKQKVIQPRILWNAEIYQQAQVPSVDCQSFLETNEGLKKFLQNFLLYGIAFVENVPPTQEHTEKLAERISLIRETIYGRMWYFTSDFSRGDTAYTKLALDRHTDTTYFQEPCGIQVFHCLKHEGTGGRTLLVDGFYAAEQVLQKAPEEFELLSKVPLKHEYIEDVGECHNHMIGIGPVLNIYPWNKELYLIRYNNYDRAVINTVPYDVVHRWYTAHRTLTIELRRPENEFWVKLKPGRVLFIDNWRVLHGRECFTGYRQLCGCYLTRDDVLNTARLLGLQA

## Cc1cc(C(=O)N2CCCN(C(=O)CCl)CC2)ccc1-c1ccccc1 [compound 10]
10 µM
  probe-labelled cysteine peptide fold change: -0.0542
50 µM
  probe-labelled cysteine peptide fold change: -0.13
